Assay outcomes as filed in PubChem BioAssay.
FMDV antiviral: blocks foot and mouth disease virus; FMDV antiviral cell-based qHTS; Potency, µM (top dose mostly 57.9 µM), inactives show at the top dose activity change, negative = inhibition, most hits filed as inhibitors; 410,000 compounds, 1.2% hits; calls by dose curve; tested in HEK293T cells; note: read-out not given here; potency is the fitted concentration of half-maximal effect; % is set by controls: 0 for no effect and ±100 for the full control effect; nearly all actives have a fitted effect of over 45% in size
CHX counter: counter-screen for Shiga toxin inhibitors: cycloheximide protein synthesis inhibition | cell reporter, cycloheximide protein synthesis inhibition counterscreen | max response, % | 300,000 compounds, 12% hits | AID 2314; in the data active = max response mostly above about 13%, no sharp cut-off; inactive = mostly below about 14%; note: read at 38.3 µM for the half of the compounds with a filed dose; 0% is about no effect
Sm TGR block: blocks Schistosoma mansoni thioredoxin glutathione reductase; Q962Y6; purified TGR, DTNB reduction, TNB absorbance 405 nm; Potency, µM (doses to about 114 µM), inactives show top-dose activity change, negative = inhibition, actives largely listed as inhibitors; 360,000 compounds, 3% hits; active = well fitted inhibition curve with a large enough effect; inconclusive = small, poorly fitted or top-dose-only effect; inactive = no such curve, though single readings can be large or run the other way; note: potency is the fitted concentration of half-maximal effect; % is set by controls: 0 for no effect and ±100 for the full control effect; nearly all actives have a fitted effect of over 60% in size
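TGR 20 nM + NADPH 100 uM (dispensed conc.), cpd preinc 15 min RT; start with NADPH (500 uM addition) then DTNB (15 mM addition). Kinetic TNB absorbance, 405 nm filter. Four-parameter Hill fit across titration.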
Shiga inhibitor: blocks Shiga toxin action in Vero cells; Vero cells, Shiga toxin protein synthesis inhibition reporter; 290,000 compounds, 9.2% hits; inhibition, % at 38.7 µM; in the data active = inhibition mostly above about 28%, no sharp cut-off; inactive = mostly below about 43%; note: 0% is about no effect
* = called active by the depositor; u = inconclusive; x = no result shown. A selection: hits, their analogues and other compounds. The true share with any hit is near 12%.

SMILES	FMDV antiviral	CHX counter	Sm TGR block	Shiga inhibitor
O=C(CCNS(=O)(=O)c1cccs1)NCc1ccco1	-12%	-1	79µM*	-3
Cc1cccc(N2C(=O)N(Cc3cccc(C#N)c3)c3ccccc3S2(=O)=O)c1	-15%	x	0%	x
CCOc1ccc(NC(=O)N2CCc3ccccc3C2)cc1	61%	48*	-14%	58*
CC1=NN(c2ccccc2)C(=O)/C1=C/C=C/c1ccccc1	35µM*	-1	-11%	10
COc1ccc(CCN2CC(C(=O)NCCc3ccccc3C(F)(F)F)CCC2=O)cc1 (centres undefined)	45%	66*	-15%	70*
CCn1c(/C=C2\C(=O)Nc3ccccc32)nc2ccccc2c1=O	22µM*	-1	6%	-8
Cc1oc(/C=N/NS(=O)(=O)c2ccccc2)cc1Br	23%	1	0.11µM*	-10
COc1cc(-c2nc(-c3cccnc3)no2)cc(OC)c1OC	-10%	8	-4%	-3
CCCCc1ccc(NC(=S)NCCc2ccc(F)cc2)cc1	-19%	1	10%	4
CCOC(=O)c1ccccc1NC(=O)Cn1cc(C(=O)c2cccc(OC)c2)c(=O)c2ccc(C)nc21	-3%	x	7%	x
Cc1c(Nc2c3c(c(C#N)c4nc5ccccc5n24)CCC3)c(=O)n(-c2ccccc2)n1C	x	-4	32µM*	16
O=C(CNc1ccc(Br)cc1)c1ccccc1	50%	18*	0%	21
Cc1ccc(S(=O)(=O)C(CNC(=O)c2ccc(F)c(F)c2)c2ccco2)cc1 (centres undefined)	4%	x	-25%	x
Cc1c(NC(=O)c2cc3c(s2)-c2ccccc2OC3)cccc1[N+](=O)[O-]	28µM*	16*	8%	11
O=C(O)c1cccc(NC(=O)c2ccccc2)c1	-6%	x	x	x
CCc1ccc2[nH]c(C(=O)Nc3ccc(C)c(F)c3)cc2c1	18%	17*	-1%	39*
COc1cccc(-c2nc(SCc3cc(=O)c4cc(Cl)ccc4[nH]3)n[nH]2)c1	-16%	x	0%	x
Cc1cc(CNC(=S)Nc2ccc(Br)cc2Cl)nn1C	52%	8	7.9µM*	7
CN(c1ccc(C(=O)Nc2ccc3c(c2)OCCO3)cc1)S(C)(=O)=O	x	31*	-18%	59*
CS(=O)(=O)NCc1ccc(C(=O)NCCOc2ccccc2)cc1	50%	50*	-4%	63*
Cc1cc(/C(N)=N/OC(=O)c2cccc(Cl)c2)no1	48%	59*	22%	111*
CCCC1NC(=S)N(C2CCCCC2)C1=O (centres undefined)	-3%	-2	-4%	-14
N/C(=N\OC(=O)COc1ccc(Br)cc1)c1ccncc1	38%	-3	4%	19
C=CCc1c(C)nc2ccc(C(=O)OCC)cc2c1Cl	15%	10	11%	41*
CCCC(=O)Nc1ccc(NC(=O)C2CC2)cn1	33%	26*	-6%	17
SMILES	FMDV antiviral	CHX counter	Sm TGR block	Shiga inhibitor
Cc1nn2c(=O)cc(COC(=O)c3ccco3)nc2s1	7%	x	-1%	x
COc1cc(N=CC2=C(O)c3ccccc3C2=O)cc(OC)c1	39%	20*	-11%	64*
O=C(Nc1c(C(=O)N2CCN(c3ccccc3)CC2)oc2ccccc12)c1ccc(Br)o1	43%	x	-2%	x
Cc1cc(C)n2ncc(/C(N)=N/OC(=O)Nc3ccc(Cl)cc3)c2n1	6%	20*	25%	48
CSc1cccc(NC(=O)c2cccc3cccnc23)c1	14%	34*	-6%	98*
CCOc1ccccc1NC(=O)CCc1c(C)nc2c3cccnc3nn2c1C	-14%	x	-1%	x
O=C(NC1CC(=O)N(c2ccc(F)cc2)C1)C(c1ccccc1)c1ccccc1 (centres undefined)	-24%	x	6%	x
COc1cc(NC(=O)c2nnn(CC(=O)Nc3ccccc3)c2N)cc(OC)c1	-8%	x	4%	x
CCOc1ccccc1NC(=O)C1CCCN(S(=O)(=O)c2cccs2)C1 (centres undefined)	0%	x	2%	x
COCCCNS(=O)(=O)c1cc(-c2onc(C)c2C)ccc1OC	74%	x	-3%	x
CC1CN(CC(=O)NCCc2ccncc2)Cc2ccccc2O1 (centres undefined)	-3%	x	x	x
O=C(CSc1ccsc1[N+](=O)[O-])NCc1ccccc1	49%	44*	u	112*
CC(=O)c1cccc(NC(=O)c2ccoc2C)c1	6%	7	x	25
CCOc1ccc(N2C(=O)CC(SCCN)C2=O)cc1 (centres undefined)	13%	31*	u	76*
CCN(CC)c1ccc(NS(=O)(=O)c2ccc3c(c2)CCCN3C(C)=O)c(C)c1	-10%	x	u	x
CC1CCc2c(sc3nc(C4CC4)nc(N4CCN(C(=O)c5ccco5)CC4)c23)C1 (centres undefined)	25µM*	x	x	x
COc1cc(C2C(=O)N(C3CCCCC3)CC(=O)N2CCc2ccccc2)ccc1OC(C)C (centres undefined)	-17%	x	-3%	x
COC(=O)c1sc2cccc(F)c2c1S(=O)(=O)N1CCN(c2cccc(C)c2)C(C)C1 (centres undefined)	u	x	8%	x
Cc1ccc(Cl)cc1NC(=O)Nc1cccc(OCc2cc(=O)n3ccccc3n2)c1	5%	x	2%	x
CC(=O)Oc1cccc(N2C(=O)C3C(C2=O)C2C=CC3C23CC3)c1 (centres undefined)	9%	1	40µM*	-4
CC[n+]1c(C)n(C)c2cc(S(=O)(=O)N(C)C)ccc21	-4%	-3	50µM*	-14
Cc1cccc(NC(=O)CSc2nc(=O)n(CCN3CCOCC3)c3c2CCC3)c1	-12%	x	3%	x
CCC1CSC(Nc2ccc(C(=O)/C=C/c3ccc(Br)cc3)cc2)=N1 (centres undefined)	u	49*	6%	57*
CSc1ccc(NC(=O)Nc2cccn(Cc3ccccc3)c2=O)cc1	u	29*	3%	64*
COc1cccc(OC)c1CN1CCC2(CCC(CNC(=O)c3ccccc3)O2)CC1 (centres undefined)	-11%	x	x	x
SMILES	FMDV antiviral	CHX counter	Sm TGR block	Shiga inhibitor
COc1ccc(CCN2CCC[C@H](CN3CCc4cc(OC)c(OC)cc4CC3=O)C2)cc1OC	x	-4	x	-7
CSc1cccc(NC(=O)C2CCN(S(=O)(=O)c3ccc4[nH]c(=O)ccc4c3)CC2)c1	-9%	x	-5%	x
COC(=O)c1ccc(NC(=O)CNS(=O)(=O)c2cccs2)cc1	21%	19*	-6%	32
Cc1ccc(Oc2nc3ccccn3c(=O)c2/C=C(\C#N)c2nc3ccccc3s2)c(C)c1	u	x	0%	x
COC(=O)CN1C(=O)S/C(=C/c2cc(C)n(C)c2C)C1=O	63%	28*	u	35*
CC(=O)Oc1ccc(Cl)cc1/C=C/c1ccc2ccccc2n1	8%	37*	4%	76*
CN1CCN(C(=O)c2cn(-c3ccccc3)nc2-c2cccs2)CC1	2%	8	-4%	-23
O=C(N/N=C/c1ccc([N+](=O)[O-])o1)C1CCCC1	-12%	1	u	1
O=C(NC1CCN(Cc2ccccc2)CC1)c1ccc2c(c1)OCCCO2	-7%	7	5%	14
COc1ccccc1NC(=O)N1CCN(c2nnc(C)c3c(C)n(-c4ccccc4)nc23)CC1	0%	x	6%	x
CCc1nnc(N/N=C/c2ccc(O)c(OC)c2)n1N	-17%	-2	-20%	x
O=S(=O)(N/N=C/c1ccc(OC2CSC2)cc1)c1ccccc1	109%	5	-4%	15
